Reference: PubChem BioAssay AID624330 (Southern Research Specialized Biocontainment Screening …, 2012)
About 2,100 (0.62%) of roughly 340,000 compounds were called active.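 How the source made its calls: active means first-screen hits whose inhibition reached a set limit at any dose in the follow-up dose series; inconclusive means inhibition above the set first-screen limit but never retested; inactive means the rest.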 A selection follows. Results with a measured potency or affinity are listed apart.

These compounds were tested against Rac GTPase-activating protein 1 (Homo sapiens) (UniProt Q9H0H5) (assay: blockers of MgcRacGAP-driven Rac1 GTP hydrolysis – biochemical, ADP Hunter fluorescence, primary and confirmatory, confirmation (AID 624330;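 further: fluorescence reports GDP produced by GAP-driven GTP hydrolysis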)). Conditions: MgcRacGAP-stimulated Rac1 GTP hydrolysis, at 30 µM, stronger effect = higher value, GST-tagged Rac1 F28L mutant substrate.
Chain of Rac GTPase-activating protein 1 (Homo sapiens) (Q9H0H5 whole entry, looked up): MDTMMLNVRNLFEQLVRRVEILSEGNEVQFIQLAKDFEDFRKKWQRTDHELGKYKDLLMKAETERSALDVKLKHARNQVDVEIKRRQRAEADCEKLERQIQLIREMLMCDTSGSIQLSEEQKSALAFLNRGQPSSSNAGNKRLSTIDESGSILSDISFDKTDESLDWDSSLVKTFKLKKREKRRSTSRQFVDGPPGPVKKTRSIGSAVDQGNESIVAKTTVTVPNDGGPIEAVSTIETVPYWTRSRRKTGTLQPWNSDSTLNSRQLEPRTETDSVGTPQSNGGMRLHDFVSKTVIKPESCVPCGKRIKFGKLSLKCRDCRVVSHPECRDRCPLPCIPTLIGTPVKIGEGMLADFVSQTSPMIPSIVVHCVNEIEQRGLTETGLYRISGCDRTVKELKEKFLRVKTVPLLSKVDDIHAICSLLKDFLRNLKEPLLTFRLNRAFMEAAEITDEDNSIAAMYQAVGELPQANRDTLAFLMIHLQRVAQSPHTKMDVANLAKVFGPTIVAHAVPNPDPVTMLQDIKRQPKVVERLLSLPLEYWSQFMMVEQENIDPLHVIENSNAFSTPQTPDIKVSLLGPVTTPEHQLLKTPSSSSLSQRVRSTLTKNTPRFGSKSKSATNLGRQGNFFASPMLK

inhibition, inactive:
CS(=O)(=O)N(CC(=O)N1CCCC1)c1cc(Cl)ccc1Cl 8.42%
Cc1ccc(S(=O)(=O)NCC(c2ccco2)N2CCc3ccccc3C2)cc1 (stereo unspecified) 2.71%
Cc1c(N(C)S(=O)(=O)c2ccc(Cl)c(C(=O)NCC3CCCO3)c2)c(=O)n(-c2ccccc2)n1C (stereo unspecified) 1.31%
O=C(Nc1nnc(C2CC2)s1)C1CCCCC1 3.57%
CCOc1ccc(CCNC(=O)COC(=O)c2ccc(OC(C)C)cc2)cc1OCC -0.74%
CCOc1ccccc1CN1CCC(N2CCC(C(=O)NC3CC3)CC2)CC1 9.11%
CCOc1ccccc1CN1CCC(O)CC1 15.6%
CCOc1ccc(C(=O)NCCC(=O)NCCCC(=O)O)cc1 -5.31%
O=C(CCS(=O)(=O)c1ccc(Cl)cc1)Nc1nnc(-c2ccco2)o1 3.12%
COc1ccccc1CNCc1cc(Br)ccc1OC 23.1%
COc1ccc(CCNC(=O)Cc2cccc(C(F)(F)F)c2)cc1OC 8.81%
COc1cccc(CNCc2ccccc2OC)c1 22.3%
COc1ccc(CNCCc2ccc([N+](=O)[O-])cc2)c(OC)c1OC 25.1%
COc1cccc(CNCCO)c1OCc1ccc(Cl)cc1 9.58%
COc1ccccc1CNC(=O)CCSCc1cccc(Cl)c1 -0.5%
COc1ccc(CNCc2ccc(C(F)(F)F)cc2)cc1OC 2.76%
COc1ccc(NC(=O)NCCc2cccc(Cl)c2)cc1OC 11.4%
O=C(NCc1ccco1)C1CCCN(c2nnc(-n3cccc3)s2)C1 (stereo unspecified) 14.7%
C=CCn1c(SCC(=O)NC2(C)CCS(=O)(=O)C2)nc2ccccc21 (stereo unspecified) 1.26%
Cn1c(N)c(C(=O)CSc2nc3ccccc3n2-c2ccccc2)c(=O)n(C)c1=O 4.85%
CCOC(=O)CNC(=O)C1c2ccccc2Oc2ccccc21 3.51%
Cc1csc(NC(=O)c2ccncc2)n1 7.69%
Cc1cc(=O)[nH]c(SCC(=O)Nc2ccccc2[N+](=O)[O-])n1 6.16%
CC(=O)N(C)c1ccc(N=Nc2ccc3ncccc3c2)cc1 -1.54%
COc1ccc(/C=N/NC(=O)c2sc3nc(C)cc(C)c3c2N)cc1 9.68%
O=C(O)C1Nc2c(C(F)(F)F)ccc(Cl)c2C2C=CCC12 (stereo unspecified) -3.26%
CC(C)C1Nc2c(O)cc(Cl)c([N+](=O)[O-])c2C2C=CCC21 (stereo unspecified) 11.3%
CCCCn1nc(C(=O)N(CC(C)C)c2c(N)n(CCCC)c(=O)[nH]c2=O)c2ccccc2c1=O 9.52%
COc1ccccc1-c1nnc(SCC(=O)NC2CCS(=O)(=O)C2)n1N (stereo unspecified) 8.87%
Cc1cnc(C(=O)Oc2c(C)ccc(C)c2C)cn1 -0.23%
Cc1cnc(C(=O)OCC(=O)c2ccc(-c3ccccc3)cc2)cn1 -1.23%
Cc1ccc(S(=O)(=O)N2CCC(C(=O)NCCc3ccccc3)CC2)cc1 2.72%
CSCCC(NC(=O)c1ccccc1Cl)C(=O)NNC(=O)c1ccncc1 (stereo unspecified) 7.49%
c1ccc(Cn2cc(-c3ccccc3)cn2)cc1 6.79%
COc1ccc(C(C#N)=C2C=C(Cl)C(=NO)C=C2Cl)cc1 -1.89%
COc1ccc(C(C#N)=C2C=CC(=NO)C(C)=C2Cl)cc1 21.7%
O=C(CN1CCN(c2ccccn2)CC1)Nc1ccccc1 -4.1%
COC(=O)c1ccc(NC(=O)CN2CCN(c3ccccn3)CC2)cc1 2.35%
CC(=O)Nc1ccc(NC(=O)CN2CCN(c3ccccn3)CC2)cc1 6.59%
CC(C)c1ccc(NC(=O)CN2CCN(c3ccccn3)CC2)cc1 7.53%
CN1CCN(C(=O)c2cnn3c(C(F)(F)F)cc(-c4ccc5c(c4)OCO5)nc23)CC1 9.9%
O=c1[nH]c2c(s1)C(c1ccc(O)cc1)C1C3CCC(C3)C1S2 (stereo unspecified) 11.5%
C[C@H](NC(=O)[C@H](Cc1ccccc1)n1c(=O)[nH]c2ccccc2c1=O)C(=O)N1CCC[C@H]1C(=O)O -3.53%
COc1ccc(CCN2C(=O)c3cccnc3C2=O)cc1OC 12.5%
O=C1C=C(NCCc2cc(Br)c(O)c(Br)c2)C(=O)c2ncccc21 9.18%
CCOC(=O)C1CCN(C(=O)C2CCN(C(=O)c3ccc([N+](=O)[O-])cc3)CC2)CC1 12%
CCOC(=O)c1ccc(-n2c(=S)sc3c(=O)[nH]c(C)nc32)cc1 16.1%
C=CCNC(=O)C(=O)N/N=C/c1cccc(Br)c1 5.98%
O=c1ccc2c(-c3ccccc3S(=O)(=O)O)c3ccc(O)c(O)c3oc-2c1O 42.2%
O=C(O)c1ccccc1-c1c2cc(I)c(=O)c(I)c-2oc2c(I)c(O)c(I)cc12 28.3%
O=C(NCc1ccccc1)c1onc(CS(=O)(=O)c2ccccn2)c1C(=O)NCc1ccccc1 -5.99%
NC(=O)C(c1ccc(Cl)cc1)c1ccc(Sc2ccc(Cl)cc2)nn1 (stereo unspecified) 11.6%
Nc1cccc(C(=O)Nc2cccc3ncccc23)c1 -7.17%
CCOC(=O)N1C/C(=C\c2ccccc2)C(=O)/C(=C/c2ccccc2)C1 12.1%
O=C(/C=C/c1ccc(Cl)c(Cl)c1)N1CCOCC1 -0.69%
O=C(CCC(=O)N1CCOCC1)Nc1ccc(Cl)c(Cl)c1 5.89%
C=CC(=O)N1C/C(=C/c2ccc(Cl)cc2)C(=O)/C(=C\c2ccc(Cl)cc2)C1 13.6%
CCN(CC)CCC(=O)N1c2ccccc2Sc2ccc(Cl)cc21 2.76%
O=C1/C(=C/c2ccccc2)CN(C(=O)CCN2CCOCC2)C/C1=C\c1ccccc1 27.7%
C=CC(=O)N1C/C(=C/c2ccc(F)cc2)C(=O)/C(=C\c2ccc(F)cc2)C1 13.1%
C=CC(=O)N1C/C(=C/c2ccccc2)C(=O)/C(=C\c2ccccc2)C1 26.6%
